Data from PubChem BioAssay.
For some assays here: Measured potencies and affinities stand elsewhere. Activity calls are given as the source filed them. Unless noted, no rule for the calls is given here.

How the values were obtained:
[1] = antimalarial activity against Dd2 strain (AID 2302;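 active = growth inhibition above 50% at the single 2 µM test dose, taken to imply half-maximal potency below 2 µM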;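 also: 0% = DMSO untreated growth and 100% = chloroquine plus artemisinin killed control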); details: P. falciparum Dd2 in RBCs, LDH growth readout, 72 h; at 2 µM; hits give high values
[2] = HepG2 cytotoxicity, primary screen, cytotoxicity control for P. falciparum antimalarial project, cell-based, ATP luminescence (AID 2303;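 active = inhibition above 50%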;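 also: 0% = DMSO wells and 100% = digitonin-killed cells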); details: HepG2 viability, 24-48 h, at 10 µM, hits give high values
[3] = target: L-lactate dehydrogenase (Plasmodium falciparum (isolate CDC / Honduras)) (UniProt Q27743); experiment: PfLDH activity inhibition – cell lysate, 3D7 strain, counter-screen for P. falciparum growth inhibition project (AID 2304);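 also: 0% = vehicle and 100% = reference inhibitor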; details: P. falciparum 3D7 crude extract, LDH APAD/NBT absorbance; at 2 µM; hits give high values
[4] = inhibition of 3D7 malaria parasite growth – strain 3D7 (AID 2306);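 also: 0% = DMSO wells and 100% = chloroquine plus artemisinin control wells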; details: P. falciparum 3D7 erythrocytic growth, LDH absorbance, 72 h; at 2 µM; hits give high values
[5] = target: Calcium-dependent protein kinase 1 (Plasmodium falciparum (isolate 3D7)) (UniProt P62344); experiment: PfCDPK1 kinase inhibitors, biochemical, TCAMS library (AID 1159585; cut-off not given, nearly all actives have IC50 up to about 0.98 µM;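 also: inhibitors leave more ATP so luminescence rises with inhibition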); details: recombinant PfCDPK1, Kinase-Glo ATP depletion luminescence
[6] = target: Plasmodium falciparum protein kinase 6 (PK6, PF3D7_1337100) (UniProt Q8IDW1); experiment: PfPK6 kinase inhibitors, biochemical, TCAMS library (AID 1159586); details: recombinant PfPK6, Kinase-Glo ATP depletion luminescence
[7] = target: Protein kinase 7 (PK7), Plasmodium falciparum 3D7 (PF3D7_0213400) (UniProt Q7YTF7); experiment: inhibition of Plasmodium PK7 catalytic activity – biochemical, TCAMS antimalarial set, Kinase-Glo luminescence (AID 1159587); details: recombinant PfPK7, Kinase-Glo ATP depletion luminescence
[8] = target: Calcium-dependent protein kinase 4 (Plasmodium falciparum (isolate 3D7)) (UniProt Q8IBS5); experiment: PfCDPK4 kinase inhibitors, biochemical, TCAMS library (AID 1159588; cut-off not given, nearly all actives have IC50 up to about 0.91 µM); details: recombinant PfCDPK4, Kinase-Glo ATP depletion luminescence
Calcium-dependent protein kinase 4 (Plasmodium falciparum (isolate 3D7)), sequence (Q8IBS5 whole entry, looked up): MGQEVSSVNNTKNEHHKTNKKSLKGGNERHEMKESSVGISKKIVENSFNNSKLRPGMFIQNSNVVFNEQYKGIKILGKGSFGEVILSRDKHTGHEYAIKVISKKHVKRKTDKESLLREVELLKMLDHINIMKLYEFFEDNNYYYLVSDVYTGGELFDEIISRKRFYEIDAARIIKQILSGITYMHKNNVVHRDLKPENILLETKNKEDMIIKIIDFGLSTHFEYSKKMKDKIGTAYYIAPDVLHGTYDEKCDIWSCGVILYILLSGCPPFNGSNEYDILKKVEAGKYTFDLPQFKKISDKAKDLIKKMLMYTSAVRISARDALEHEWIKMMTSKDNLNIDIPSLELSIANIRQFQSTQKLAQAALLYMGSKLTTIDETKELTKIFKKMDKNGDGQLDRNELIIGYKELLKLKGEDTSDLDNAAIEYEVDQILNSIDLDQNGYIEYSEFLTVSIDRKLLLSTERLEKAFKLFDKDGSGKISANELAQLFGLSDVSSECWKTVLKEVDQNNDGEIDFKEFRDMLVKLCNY

Plasmodium falciparum protein kinase 6 (PK6, PF3D7_1337100), sequence (Q8IDW1 1-305): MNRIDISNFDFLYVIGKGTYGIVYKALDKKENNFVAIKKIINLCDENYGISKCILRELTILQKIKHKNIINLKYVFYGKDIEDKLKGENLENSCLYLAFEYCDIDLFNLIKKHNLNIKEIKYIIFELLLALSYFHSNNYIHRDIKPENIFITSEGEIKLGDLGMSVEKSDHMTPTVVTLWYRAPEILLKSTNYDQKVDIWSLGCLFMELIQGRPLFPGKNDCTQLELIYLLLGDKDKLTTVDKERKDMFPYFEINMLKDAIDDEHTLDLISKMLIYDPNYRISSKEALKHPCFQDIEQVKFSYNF
Calcium-dependent protein kinase 1 (Plasmodium falciparum (isolate 3D7)), sequence (P62344 whole entry, looked up): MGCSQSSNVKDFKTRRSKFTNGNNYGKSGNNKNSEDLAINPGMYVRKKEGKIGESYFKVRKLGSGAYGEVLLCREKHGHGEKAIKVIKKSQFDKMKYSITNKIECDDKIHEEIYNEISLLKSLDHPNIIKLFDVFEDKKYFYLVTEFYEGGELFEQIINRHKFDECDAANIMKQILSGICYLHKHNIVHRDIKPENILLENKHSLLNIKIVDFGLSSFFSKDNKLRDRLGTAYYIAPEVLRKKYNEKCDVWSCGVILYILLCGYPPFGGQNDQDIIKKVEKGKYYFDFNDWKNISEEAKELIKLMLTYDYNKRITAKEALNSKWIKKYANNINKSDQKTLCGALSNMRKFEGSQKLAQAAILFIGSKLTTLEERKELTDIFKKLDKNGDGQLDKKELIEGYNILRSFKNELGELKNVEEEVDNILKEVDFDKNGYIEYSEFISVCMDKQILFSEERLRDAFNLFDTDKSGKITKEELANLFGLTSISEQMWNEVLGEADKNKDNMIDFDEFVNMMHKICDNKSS
L-lactate dehydrogenase (Plasmodium falciparum (isolate CDC / Honduras)), sequence (Q27743 whole entry, looked up): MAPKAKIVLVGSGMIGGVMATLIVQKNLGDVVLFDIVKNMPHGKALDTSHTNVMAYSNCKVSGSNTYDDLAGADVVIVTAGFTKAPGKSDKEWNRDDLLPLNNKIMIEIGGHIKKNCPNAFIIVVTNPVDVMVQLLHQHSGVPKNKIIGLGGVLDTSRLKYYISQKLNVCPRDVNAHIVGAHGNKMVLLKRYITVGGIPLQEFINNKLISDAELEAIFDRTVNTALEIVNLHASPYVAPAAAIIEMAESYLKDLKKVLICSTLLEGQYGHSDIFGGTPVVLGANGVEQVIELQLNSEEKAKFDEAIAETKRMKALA
Protein kinase 7 (PK7), Plasmodium falciparum 3D7 (PF3D7_0213400), sequence (Q7YTF7 1-343): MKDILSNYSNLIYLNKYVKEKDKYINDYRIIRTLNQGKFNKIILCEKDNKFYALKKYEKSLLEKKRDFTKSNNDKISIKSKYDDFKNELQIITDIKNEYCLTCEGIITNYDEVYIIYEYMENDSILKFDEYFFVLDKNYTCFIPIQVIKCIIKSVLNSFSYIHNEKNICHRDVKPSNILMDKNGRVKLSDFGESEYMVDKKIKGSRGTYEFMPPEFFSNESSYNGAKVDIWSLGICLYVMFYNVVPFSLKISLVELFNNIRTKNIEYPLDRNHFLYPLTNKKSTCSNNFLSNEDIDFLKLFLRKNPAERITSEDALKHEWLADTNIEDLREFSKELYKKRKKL

Cc1nnc2sc(-c3cccc(NC(=O)c4ccc(N5CCCCC5)c([N+](=O)[O-])c4)c3)nn12
inactive: growth inhibition [1] 20% | inhibition [2] 3% | inhibition [3] -3% | outcome [5] | outcome [6] | outcome [7] | outcome [8]
active: growth inhibition [4] 87%

CCN(CC)CCCC(C)Nc1c2cc(OC)ccc2nc2cc(Cl)c([N+](=O)[O-])cc12 (stereo not given)
inactive: inhibition [2] 12% | inhibition [3] 2% | outcome [5] | outcome [6] | outcome [7] | outcome [8]
active: growth inhibition [1] 89% | growth inhibition [4] 100%

O=C(/C=C/c1ccc(F)cc1)NC1CCC(CCN2CCc3ccc(-n4cccn4)cc3CC2)CC1 (stereo not given)
inactive: growth inhibition [1] 16% | inhibition [2] 23% | inhibition [3] 3% | outcome [5] | outcome [6] | outcome [7] | outcome [8]
active: growth inhibition [4] 89%

O=C(O)CNCC(O)c1ccccc1 (stereo not given)
active: growth inhibition [4] 96%
inactive: growth inhibition [1] -5% | inhibition [2] 7% | inhibition [3] -5% | outcome [5] | outcome [6] | outcome [7] | outcome [8]

O=C([C@@H]1CCCCN1c1ccc([N+](=O)[O-])c2ccccc12)N1CCN(c2ncccn2)CC1
active: inhibition [2] 50% | growth inhibition [4] 97%
inactive: growth inhibition [1] 5% | inhibition [3] 5% | outcome [5] | outcome [6] | outcome [7] | outcome [8]

CCCCCc1cc(OC(=O)CCCN(CC)CC)c2c(c1)OC(C)(C)C=C2C1=CCN(Cc2ccc3ccccc3c2)CC1
inactive: inhibition [3] -2% | outcome [5] | outcome [6] | outcome [7] | outcome [8]
active: growth inhibition [1] 92% | inhibition [2] 94% | growth inhibition [4] 100%

COc1ccc(CNCCc2cccs2)cc1-c1ccc(S(=O)(=O)NCCN2CCCC2)cc1
inactive: growth inhibition [1] 30% | inhibition [2] 30% | inhibition [3] 4% | outcome [5] | outcome [6] | outcome [7] | outcome [8]
active: growth inhibition [4] 99%

O=C(/C=C/c1ccc(Cl)c(Cl)c1)NCCCCCN1CCCC(CCCNC(=O)Nc2ccc(C(F)(F)F)cc2)C1 (stereo not given)
active: inhibition [2] 58% | growth inhibition [4] 101%
inactive: growth inhibition [1] 48% | inhibition [3] -4% | outcome [5] | outcome [6] | outcome [7] | outcome [8]

CN1CCCC1CCNCc1cccc(-c2cnc(N(C)C3CCCCC3)nc2)c1 (stereo not given)
active: growth inhibition [1] 95% | inhibition [2] 98% | growth inhibition [4] 99%
inactive: inhibition [3] 2% | outcome [5] | outcome [6] | outcome [7] | outcome [8]

CCN(CC)CCCCCNc1c2ccc(Cl)cc2nc2ccc(OC)cc12
active: growth inhibition [1] 99% | inhibition [2] 96% | growth inhibition [4] 99%
inactive: inhibition [3] 4% | outcome [5] | outcome [6] | outcome [7] | outcome [8]

COc1ccccc1NC(=O)NC1CCN(CCCCCNC(=O)/C=C/c2ccc(Cl)c(Cl)c2)CC1
inactive: growth inhibition [1] 15% | inhibition [2] 4% | inhibition [3] -1% | outcome [5] | outcome [6] | outcome [7] | outcome [8]
active: growth inhibition [4] 100%

CCc1ccc(O)c(-c2cc(C(=O)Nc3ccc(OC)c(Cl)c3)[nH]n2)c1
inactive: inhibition [2] 15% | inhibition [3] -1% | outcome [5] | outcome [6] | outcome [7] | outcome [8]
active: growth inhibition [1] 97% | growth inhibition [4] 93%

COc1cccc(OC(C)(C)c2nc(N[C@@H](C)c3ccccc3)c3cn[nH]c3n2)c1
inactive: inhibition [2] 44% | inhibition [3] -4% | outcome [5] | outcome [6] | outcome [7] | outcome [8]
active: growth inhibition [1] 69% | growth inhibition [4] 89%

CC(C)(Cc1ccc(Cl)cc1)NCCCCCCNCCc1ccc(O)c(O)c1
inactive: growth inhibition [1] -7% | inhibition [2] 45% | inhibition [3] -8% | outcome [5] | outcome [6] | outcome [7] | outcome [8]
active: growth inhibition [4] 90%

Cc1ccc(NC(=O)c2ccc(CN3CCCN(Cc4cccc(O)c4)CC3)cc2)cc1F
active: growth inhibition [4] 97%
inactive: growth inhibition [1] 31% | inhibition [2] 48% | inhibition [3] -2% | outcome [5] | outcome [6] | outcome [7] | outcome [8]

O=C(Nc1cccc(CN2CCCN(Cc3ccc4c(c3)OCO4)CC2)c1)c1ccc(Cl)c(Cl)c1
inactive: growth inhibition [1] 10% | inhibition [2] 34% | inhibition [3] -2% | outcome [5] | outcome [6] | outcome [7] | outcome [8]
active: growth inhibition [4] 92%

COc1ccc(Cc2cccc(C(C(=O)NCc3cc(Cl)cc(Cl)c3)N3CCN(C)CC3)c2)cc1 (stereo not given)
inactive: growth inhibition [1] 24% | inhibition [2] 8% | inhibition [3] -9% | outcome [5] | outcome [6] | outcome [7] | outcome [8]
active: growth inhibition [4] 101%

CC(C)COc1cc(C(=O)Nc2cnc3ccccc3c2)ccc1[N+](=O)[O-]
active: growth inhibition [1] 56% | growth inhibition [4] 97%
inactive: inhibition [2] 19% | inhibition [3] -1% | outcome [5] | outcome [6] | outcome [7] | outcome [8]

C=CCc1cccc(OC)c1OCCCON1C(N)=NC(N)=NC1(C)C
inactive: inhibition [3] -1% | outcome [5] | outcome [6] | outcome [7] | outcome [8]
active: growth inhibition [1] 95% | inhibition [2] 58% | growth inhibition [4] 94%

CC(C)N(Cc1ccc(-c2ccc(C(F)(F)F)cc2)cc1)C(=O)Cn1c(CCc2cccc(F)c2F)cc(=O)c2ccc(CCCN3CCCCC3)cc21
inactive: inhibition [3] 7% | outcome [5] | outcome [6] | outcome [7] | outcome [8]
active: growth inhibition [1] 82% | inhibition [2] 99% | growth inhibition [4] 100%

O=C(NCCCCN1CCC(c2ccc3c(c2OCc2ccccn2)CCCC3)CC1)c1ccc(NC(=O)c2ccc(Cl)cc2)cc1
active: growth inhibition [1] 70% | growth inhibition [4] 101%
inactive: inhibition [2] 31% | inhibition [3] -3% | outcome [5] | outcome [6] | outcome [7] | outcome [8]

Clc1ccc2c(NCCc3ccccn3)ccnc2c1
inactive: inhibition [2] 13% | inhibition [3] -1% | outcome [5] | outcome [6] | outcome [7] | outcome [8]
active: growth inhibition [1] 72% | growth inhibition [4] 92%

Cc1ccccc1-c1nc2c(CN3CCC(O)(c4ccccc4)CC3)c(O)ccc2[nH]1
inactive: inhibition [2] 27% | inhibition [3] 4% | outcome [5] | outcome [6] | outcome [7] | outcome [8]
active: growth inhibition [1] 61% | growth inhibition [4] 92%

CC(Cc1ccc(COc2ccc(CC(CO)NCCc3cccc(Cl)c3)cc2)cc1)NCCc1cccc(Cl)c1 (stereo not given)
inactive: inhibition [3] 5% | outcome [5] | outcome [6] | outcome [7] | outcome [8]
active: growth inhibition [1] 86% | inhibition [2] 99% | growth inhibition [4] 101%

COc1cc(-c2nc(-c3ccccc3)c(-c3ccccc3)[nH]2)ccc1OCCN(C)C
inactive: inhibition [2] -8% | inhibition [3] 5% | outcome [5] | outcome [6] | outcome [7] | outcome [8]
active: growth inhibition [1] 100% | growth inhibition [4] 101%

CCCCCN=C(N)c1ccc(OCCCCCOc2ccc(C(N)=NCCCCC)cc2)cc1
inactive: inhibition [2] 3% | inhibition [3] 6% | outcome [5] | outcome [6] | outcome [7] | outcome [8]
active: growth inhibition [1] 98% | growth inhibition [4] 99%

Cc1cc2nc(-c3ccc(/C=C/C(=O)NC4CCCCC4)cc3)[nH]c2cc1C
inactive: growth inhibition [1] 10% | inhibition [2] 9% | inhibition [3] 2% | outcome [5] | outcome [6] | outcome [7] | outcome [8]
active: growth inhibition [4] 93%

CCN(CC)CCN(Cc1ccc(-c2ccc(C(F)(F)F)cc2)cc1)C(=O)Cn1c(SCc2ccc(F)cc2)nc(=O)c2sccc21
inactive: inhibition [3] -1% | outcome [5] | outcome [6] | outcome [7] | outcome [8]
active: growth inhibition [1] 65% | inhibition [2] 51% | growth inhibition [4] 101%

CCc1nn2c(Nc3ccncc3)cc(C)nc2c1-c1ccccc1
inactive: inhibition [2] 4% | inhibition [3] 0% | outcome [5] | outcome [6] | outcome [7] | outcome [8]
active: growth inhibition [1] 98% | growth inhibition [4] 100%

Cc1cccc(C(=O)Nc2ccc(N3CCCN(Cc4cccc(O)c4)CC3)cc2)c1
active: growth inhibition [4] 92%
inactive: growth inhibition [1] 44% | inhibition [2] 2% | inhibition [3] -3% | outcome [5] | outcome [6] | outcome [7] | outcome [8]

OCCN1CCN(Cc2cccc(-c3cccc(-c4nc5ccc(F)cc5[nH]4)c3)c2)CC1
active: growth inhibition [1] 99% | growth inhibition [4] 102%
inactive: inhibition [2] 41% | inhibition [3] -2% | outcome [5] | outcome [6] | outcome [7] | outcome [8]

Cc1cnc(C(=O)Nc2cccc(-c3ccc(-c4nc5ccc(C(F)(F)F)cc5[nH]4)s3)c2)cn1
inactive: growth inhibition [1] 14% | inhibition [2] 35% | inhibition [3] -7% | outcome [5] | outcome [6] | outcome [7] | outcome [8]
active: growth inhibition [4] 86%

Cc1[nH]c(C)c(-c2ccc(OCc3ccc(OC(F)(F)F)cc3)nc2)c(=O)c1Cl
inactive: inhibition [2] 3% | inhibition [3] -3% | outcome [5] | outcome [6] | outcome [7] | outcome [8]
active: growth inhibition [1] 96% | growth inhibition [4] 98%

COc1cccc(CNC(=O)c2ccnc(-c3ccc(CNCCOc4ccccc4)cc3)c2)c1
active: growth inhibition [4] 83%
inactive: growth inhibition [1] 10% | inhibition [2] 23% | inhibition [3] -4% | outcome [5] | outcome [6] | outcome [7] | outcome [8]

CN=C(N)c1ccc(NC(=O)Nc2ccc(C(N)=NC)cc2)cc1
active: growth inhibition [1] 71% | growth inhibition [4] 84%
inactive: inhibition [2] -5% | inhibition [3] -2% | outcome [5] | outcome [6] | outcome [7] | outcome [8]

Nc1c2nc(-c3c(F)cccc3Cl)[nH]c(=O)c2nc(=O)n1-c1ccccc1
active: inhibition [2] 52% | growth inhibition [4] 95%
inactive: growth inhibition [1] 0% | inhibition [3] 2% | outcome [5] | outcome [6] | outcome [7] | outcome [8]

CN1CCC(N(Cc2ccc(-c3ccc(Cl)cc3)cc2)C(=O)Cn2c(CCc3cccc(F)c3F)cc(=O)c3ccccc32)CC1
active: growth inhibition [1] 88% | inhibition [2] 93% | growth inhibition [4] 97%
inactive: inhibition [3] -3% | outcome [5] | outcome [6] | outcome [7] | outcome [8]

Oc1cc(Nc2ccnc3cc(I)ccc23)ccc1F
inactive: inhibition [2] -6% | inhibition [3] 0% | outcome [5] | outcome [6] | outcome [7] | outcome [8]
active: growth inhibition [1] 99% | growth inhibition [4] 99%

CCOc1cc(C(=O)NCC2CCN(CC3CCCCC3)CC2)ccc1-c1nc2ccc(Cl)cc2[nH]1
inactive: inhibition [2] 14% | inhibition [3] -6% | outcome [5] | outcome [6] | outcome [7] | outcome [8]
active: growth inhibition [1] 59% | growth inhibition [4] 98%

Cc1ccc(-c2noc(COc3ccccc3C(=O)NC3CCCC3)n2)cc1
inactive: inhibition [2] 9% | inhibition [3] -4% | outcome [5] | outcome [6] | outcome [7] | outcome [8]
active: growth inhibition [1] 92% | growth inhibition [4] 89%
